Most compounds without a hit are left out; they make up all but 2.1% or so of the library.
IEC-6 cytotox = counter-screen for KLF5 inhibitors: cytotoxicity in IEC-6 cells | inhibition, % at 5 µM | AID 1825 | 290,000 compounds, 0.78% hits | IEC-6 cytotoxicity, luminescence viability
aSyn 5UTR inh = 5' untranslated region of α-synuclein, MLPCN primary screen; alpha-synuclein 5'UTR reporter, inhibitor activity; inhibition, % (tested at 7.5 µM); 300,000 compounds, 0.82% hits; AID 1813; in the data active = inhibition above about 60%;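 also: H4 neuroglioblastoma cells stably carrying SNCA 5'UTR luciferase fusion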
BaF3 tox = counter-screen for JAK2V617F inhibitors: parental Ba/F3 viability inhibitors; CellTiter-Glo ATP luminescence; inhibition, % at 5.6 µM; 220,000 compounds, 1.1% hits; AID 1486;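 active = inhibition above a per-campaign cutoff, the mean inhibition of all tested compounds plus 3 SD, cut at about 27% in these data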
APP transl inh = APP translation inhibition; 190,000 compounds, 0.82% hits; SH-SY5Y APP 5'UTR-luciferase reporter, luminescence; inhibition, % at 2 µM; AID 1285;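 active = inhibition above a set limit, derived from the sample mean plus 3 SD, cut at about 45% in these data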
Ba/F3 V617F tox = loss of viability in JAK2V617F-driven Ba/F3 cells; Ba/F3 EpoR-JAK2V617F viability, ATP luminescence; inhibition, % at 5.6 µM; 220,000 compounds, 1.1% hits; AID 1446;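 active = inhibition above the campaign mean plus 3 SD over all tested compounds, cut at about 24% in these data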;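 also: cytokine-independent growth of Ba/F3 cells driven by EpoR plus mutant JAK2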
KLF5 inh = kruppel-like factor 5 inhibition; DLD-1 KLF5 promoter-luciferase reporter, luminescence; inhibition, % at 5 µM; 290,000 compounds, 0.23% hits;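 active = inhibition above a per-plate limit of that plate's mean compound inhibition plus 3 SD, cut at about 60% in these data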;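 also: higher means less KLF5 promoter-driven luciferase light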
IEC-6 tox confirm = IEC-6 cytotoxicity, confirmation assay | inhibition, % at 5 µM | shares compounds with IEC-6 cytotox | 1,900 compounds, 63% hits | IEC-6 rat intestinal epithelial viability, luminescence
Numbers stand for hits; 0 = inactive; - = no result shown. Rule as the data show it, unless noted: active = inhibition above about 22%; inactive = the rest.

SMILES | IEC-6 cytotox | aSyn 5UTR inh | BaF3 tox | APP transl inh | Ba/F3 V617F tox | KLF5 inh | IEC-6 tox confirm
Cc1ccc(NC(=O)C2CCCCC2)c(O)c1 | 0 | 0 | 0 | 0 | 0 | 0 | -
O=C(N/N=C/c1ccccc1)C(=O)N/N=C/c1ccccc1 | 0 | 0 | - | - | - | 0 | -
COc1cccc(C(=O)Nc2ccc3c(cc2=O)[C@@H](NC(C)=O)CCc2cc(OC)c(OC)c(OC)c2-3)c1 | 46 | 0 | - | - | - | 0 | 39
O=C(N/N=C/c1cccs1)c1ccc2ccccc2c1 | 29 | 0 | - | - | - | 0 | 0
CCOc1cc(/C=C2\CN(CC)C/C(=C\c3ccc(O)c(OCC)c3)C2=O)ccc1O | 73.6 | 102.4 | - | - | - | 0 | 23.5
Cc1cccn2c(=O)c3cc(C(=O)NCCc4ccccc4)c(=N)n(Cc4ccco4)c3nc12 | 63.3 | 0 | - | - | - | 0 | 0
CCOC(=O)N1CCN(S(=O)(=O)CCNC(=O)c2ccc(F)cc2)CC1 | - | 0 | - | - | - | - | -
O=C(Nc1ccc(S(=O)(=O)Nc2ccnn2-c2ccccc2)cc1)C(F)(F)F | 0 | 0 | - | - | - | 0 | -
COc1ccc(CCNC(=O)CNC(=O)c2ccc(Br)o2)cc1OC | - | 0 | - | - | - | - | -
Cc1ccc(F)c(NC(=S)Nc2cccc3ccccc23)c1 | 65 | 0 | - | - | - | 0 | 0
COc1ccc(C(=O)Nn2c(SCC(=O)NC3CCCC3)nc3ccccc3c2=O)cc1 | 0 | 0 | 0 | 0 | 0 | 0 | -
Cc1cc(NS(=O)(=O)c2ccc(NC(=S)NC(=O)c3ccccc3)cc2)no1 | 63.1 | 0 | 0 | 0 | 0 | 0 | 22.9
Cc1cccc2cc(C#N)c(SCC(=O)NNC(=O)Cc3ccccc3)nc12 | 0 | 0 | 0 | 0 | 0 | 0 | -
Cc1ccc(/C=N/NC(=O)c2ccc3c(c2)OCCO3)s1 | 34 | 0 | 37 | - | 65 | 0 | 49
CN1/C(=C\C(=O)c2cccc(S(=O)(=O)N3CCCCC3)c2)C(C)(C)c2ccccc21 | 0 | 0 | 0 | 0 | 0 | 0 | -
CC(=O)Nc1ccc(NC(=S)NC(=O)c2cc3ccccc3o2)cc1 | 0 | 0 | 0 | 0 | 0 | 0 | -
COc1cc(C2=NOC(C(=O)NCc3ccco3)C2)cc(OC)c1OC (centres undefined) | 26 | 0 | 51 | 0 | 43 | 0 | 44
Cc1cnc(NC(=O)COc2cccc3c2OC(C)(C)C3)s1 | 30 | 0 | 0 | 0 | 0 | 0 | 34
Cc1[nH]c2ccccc2c1/C=N/Nc1nncn1N | 102 | - | 0 | 0 | 0 | 0 | 0
CCCC(=O)Nc1nc2ccc(NC(=O)c3ccccc3F)cc2s1 | 75 | 0 | 80 | 76 | 82 | 0 | 55
O=C(Nc1nc(-c2ccccn2)cs1)c1ccc(S(=O)(=O)N2CCCCC2)cc1 | 50 | 0 | 56 | - | 55 | 0 | 54
O=[N+]([O-])c1ccc(/C=C/c2ccc3ccccc3n2)cc1 | 88 | 0 | 0 | 0 | 0 | 0 | 67
S=C(Nc1ccc(Cl)cc1)Nc1cccc2cnccc12 | 0 | 0 | 0 | 0 | 0 | 0 | -
COc1ccc(OCc2cc(C(=O)NC3CCOC(C)(C)C3)no2)c2ccccc12 (centres undefined) | 42 | 0 | - | - | - | 0 | 0
COc1ccc(/C=N\NC(=O)c2sccc2C)cc1Cn1nc(C)cc1C | 46 | 0 | - | - | - | 0 | 25
SMILES | IEC-6 cytotox | aSyn 5UTR inh | BaF3 tox | APP transl inh | Ba/F3 V617F tox | KLF5 inh | IEC-6 tox confirm
O=C(COc1ccccc1)NCC(=O)Nc1ccncc1 | - | 0 | - | - | - | - | -
CN=c1scc(-c2cccs2)n1/N=C/c1ccc(O)c(O)c1O | 0 | 0 | 0 | 0 | 0 | 0 | -
C/C(=N\NC(=O)c1ccc2c(c1)OCCO2)c1ccccc1 | 31 | 73 | 0 | - | 0 | 0 | 0
Cc1ncc(CO)c(/C=N/NC(=S)Nc2ccc(F)cc2)c1O | 0 | 0 | 0 | 0 | 0 | 0 | -
Cc1[nH]n(-c2ccccc2)c(=O)c1/C=N/NC(=O)c1ccc(O)cc1O | 0 | 0 | - | - | - | 0 | -
Cc1ccccc1C(=O)/C(C#N)=N/Nc1c(C)n(C)n(-c2ccccc2)c1=O | 38 | 79 | 0 | 68 | 0 | 0 | 36
O=C(Nc1ccc2c(c1)OCCO2)C(=O)c1c[nH]c2ccccc12 | 66 | 0 | - | - | - | 0 | 46
O=C(O)CC(CC(=O)Nc1ccc(-n2ccc(C(F)(F)F)n2)cc1)c1ccccc1 (centres undefined) | 0 | 0 | 0 | - | 0 | 0 | -
Cc1cc(C(=O)NC2CCCc3c2cnn3-c2cccc(C)c2C)n(C)n1 (centres undefined) | 36.0 | 0 | - | - | - | 0 | 29.0
CC1=Nc2ccccc2/C1=C/c1sc(=N)n(-c2nccs2)c1O | 27 | 63 | 0 | 0 | 0 | 0 | 41
Cc1[nH]nc(Nc2ccc(Br)cc2)c1[N+](=O)[O-] | 35.1 | 0 | 0 | - | 0 | 0 | 0
O=C(Nc1nc(-c2ccccc2)cs1)Nc1ccc(F)cc1F | 0 | 0 | 0 | 0 | 0 | 0 | -
O=C(O)c1ccc(NC2=C/C(=N/S(=O)(=O)c3ccccc3)c3ccccc3C2=O)cc1 | 25.0 | - | 0 | 0 | 0 | 0 | 0
O=c1cc(CSc2ccc(Cl)cc2)nc(-c2ccccn2)[nH]1 | 86.7 | 0 | - | - | - | 0 | 55.1
CC(=O)Nc1ccc(S(=O)(=O)NCc2nc(-c3cccc(C)c3)no2)cc1 | 0 | 0 | - | - | - | 0 | -
COc1ccc(Cc2nnc(SCC(=O)Nc3ccccc3C)n(N)c2=O)cc1 | - | 0 | - | - | - | - | -
CCC(=O)NC(c1ccc(C)cc1)c1ccc2cccnc2c1O (centres undefined) | 61 | 81 | - | - | - | 73 | 82
O=C(NC1CCN(S(=O)(=O)c2ccccc2C(F)(F)F)CC1)c1ccco1 | 0 | 0 | - | - | - | 0 | -
CCC(=O)NC(c1ccc(Cl)cc1Cl)c1ccc2cccnc2c1O (centres undefined) | 26 | 75 | - | - | - | 86 | 70
C=CCn1c(C)cc(C(=O)Cn2ncc(Cl)c(Cl)c2=O)c1C | 47.6 | 0 | 0 | 86.7 | 0 | 0 | 0
Cc1ccc2nc(C)c(CN3CCN(c4ccc([N+](=O)[O-])cc4Cl)CC3)n2c1 | 26 | 0 | - | - | - | 0 | 47
O=C(Cc1ccccc1)NCC(=O)N1CCC1 | 0 | 0 | - | - | - | 0 | -
COc1cccc(N2CC(O)=C(c3nc4ccccc4s3)C2=N)c1 | 79 | 0 | 81 | 88 | 76 | 0 | 57
O=C(CSc1cccc[n+]1[O-])c1cc2ccccc2o1 | 25.4 | 0 | 0 | 0 | 0 | 0 | 0
C/C(=N\NC(=O)COc1ccccc1-c1ccccc1)c1cccnc1 | 0 | 0 | 0 | 0 | 0 | 0 | -
SMILES | IEC-6 cytotox | aSyn 5UTR inh | BaF3 tox | APP transl inh | Ba/F3 V617F tox | KLF5 inh | IEC-6 tox confirm
Cc1ccccc1NC(=O)CSc1nc2scc(C)c2c(=O)[nH]1 | 36.7 | 0 | - | - | - | 0 | 0
Cc1cccc(/C=N/NC(=O)c2cc(C3CC3)nc3ccccc23)n1 | 0 | 0 | - | - | - | 0 | -
CCCCCCN1Cc2ccccc2C1 | 0 | 0 | 0 | 0 | 0 | 0 | -
CCOC(=O)N1CCN(C(=O)c2cn(C)c3ccc(S(=O)(=O)N(C)C4CCCCC4)cc3c2=O)CC1 | 0 | 0 | - | - | - | 0 | -
Cc1ccc(-c2c[n+](CC(=O)OCc3ccccc3)c3n2CCC3)cc1 | 0 | 0 | 0 | 0 | 0 | 0 | -
C=CCC1(CC=C)CCCN1C(=O)c1cc(COc2ccccc2SC)on1 | 0 | 0 | - | - | - | 0 | -
CCn1c(SCC(=O)N(C)Cc2ccc(OC)c(F)c2)nc2cc(S(N)(=O)=O)ccc21 | 0 | 0 | - | - | - | 0 | -
COc1ccc(C)cc1NC(=O)CNC(c1ccccc1)c1ccc(C)cc1 (centres undefined) | 69 | 103 | - | - | - | 0 | 51
N#CCCn1nc(-c2ccccc2)c2ccccc2c1=O | 0 | 0 | - | - | - | 0 | -

Bioassay records (PubChem BioAssay)
